Experimental findings from PubChem BioAssay (NCI) are described below.

Structures are written as SMILES. The panel holds about 83,000 compounds, 20% with a hit somewhere; the sample as a whole holds those more often.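 Treatment: one concentration, 48 hours, 96-well format. Scoring: percent growth, with anything below 10 considered active.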 Unmarked numbers belong to inactive results. Calls of active or inactive are those of the source.

The test concerns SNB-75 CNS. The test is described as follows: NCI-60 one-dose screen, 48 h (100 = growth as untreated, 0 = no growth, -100 = all killed). To be noted: 10 µM unless noted. The method, then:
Growth inhibition of the SNB-75 human tumor cell line is measured as a screen for anti-cancer activity. Cells are grown in 96 well plates and exposed to the test compound for 48 hours. Compounds are tested at a single concentration, which is 10^-5 M for most compounds. The reported endpoint is percent growth (GI% or GIPRCNT), where numbers from 0 - 100% represent growth inhibition, and numbers from -100% - 0 represent cell death. For example, a value of 40 represents 60% growth inhibition. A value of 0 means no net growth occurred over the course of the experiment. A value of -40 indicates 40% of cells at the beginning of the experiment died by the end of the experiment. A value of -100 means all cells are dead at the end of the experiment.
NCI-60 Human Tumor Cell Lines Screen was performed using the standard one-dose NCI protocol, which is described in more detail at https://dtp.cancer.gov/discovery_development/nci-60/default.htm.
Compounds with GIPRCNT values below 10 were considered active. Activity score was based on GIPRCNT using the following formula: […]
Score is 0 for GIPRCNT values of 100 or above, 50 for GIPRCNT values of 0, and 100 for GIPRCNT values of -100.
Consider `O=C(CCCCl)NNc1nccc(Nc2ccc(S(=O)(=O)Nc3ccncc3)cc2)n1`, for which the growth was 93.2%.

Regarding `CC/C=C\C/C=C/C=C1/C(=O)C=C[C@@H]1C/C=C\CCCC(=O)OC`, the growth is 93.4%.

With `CCCCCCCCn1ccc2cc(NC(=O)Cn3cc(CN4CCN(CC)CC4)nn3)ccc21`, the growth is 87.5%.

For `CCNC(=O)Oc1ccc(/C(=C(/C)Cc2ccc(OC)cc2)c2ccc(OCCN3CCCC3)cc2)cc1`, the growth is 73.8%.

Take `Fc1ccc2c(c1)c(-c1nc(-c3c[nH]c4ncccc34)cs1)cn2CCCN1CCOCC1`: the growth was 41.2%.

As to `Cc1cc(C)cc(Nc2ccc([N+](=O)[O-])c(NCCN3CCOCC3)n2)c1`, the growth was 31.3%.

For `Cc1ccc(-c2nc(C(Cl)Cl)nc3cc(C)nn23)cc1`, the growth was -11.5% (active).

Regarding `CS(=O)(=O)Nc1cncc(-c2ccc3ncnc(Nc4ccc(F)c(Cl)c4)c3c2)c1`, the growth was 33%.

As to `CN(C)c1ccc(/C=C/C(=O)c2ccc(Nc3nc(Nc4ccc(F)cc4)nc(Nc4ccc(Cl)cc4)n3)cc2)cc1`, the growth is 76.9%.

In the case of `COc1ccc(NC(=O)c2cccc(C3CCc4c(cc(OC)c(OC)c4OC)O3)c2)cc1` (stereo not given), the growth was 13.1%.

`CCOC(=O)c1cn2ncnc(Oc3ccc(NC(=O)NC4CC4)c(F)c3)c2c1C`: the growth was 91.3%.

For `CC(C)(C)C(=O)/C=C/c1ccc([N+](=O)[O-])cc1`, the growth was 81.1%.

Take `COc1cccc2c(N=NC(=O)c3ccc(S(N)(=O)=O)cc3)c(O)[nH]c12`: the growth is 95.1%.

With `CCOC(=O)c1n[nH]n2c1nc(=O)c1cnn(C)c12`, the growth was 103%.

On to `C#Cc1cccc(Oc2ccc(NC(=O)CCl)cc2)c1`, for which the growth was 58.2% [8.25 µM].

For the compound `N#Cc1c(-c2cccc([N+](=O)[O-])c2)cc(-c2ccc(Nc3nc(Nc4ccc(F)cc4)nc(Nc4ccc(F)cc4)n3)cc2)nc1N`, the growth is 102%.

Take `O=C(/C=C/c1ccccc1)Nc1ncc(Cc2ccccc2)s1`: the growth is -2.19% (active).

Turning to `COc1ccc(/C=C/C(=O)c2cc3c(N)c(C(=O)Nc4ccc(OC)cc4)sc3nc2C)cc1`, the growth is 2.43% (active).

Regarding `O=C1/C(=C/c2ccc(C(F)(F)F)cc2)COc2ccc(O)c(O)c21`, the growth was 33.4%.

Consider `CC1(C)CC[C@]2(C(=O)O)CC[C@]3(C)C(=CC[C@@H]4[C@@]5(C)C[C@@H](Cc6cn([C@@H]7O[C@H](CO)[C@@H](O)[C@H](O)[C@H]7O)nn6)[C@H](O)C(C)(C)[C@@H]5CC[C@]43C)[C@@H]2C1`, for which the growth was 92%.

As for `O=C(CN1CCN(c2cc3c(cc2F)c(=O)c(C(=O)O)cn3C2CC2)CC1)N/N=C/c1ccncc1`, the growth was 89.1%.

In the case of `CSCCC(NC(=O)c1ccccc1)C(=O)N/N=C1\S/C(=C/c2ccc(Cl)cc2)C(=O)N1C` (stereo not given), the growth was 57.8%.

Turning to `CC1(C)CCC(S(=O)(=O)c2ccc3c(c2)/C(=N\O)c2cc(S(=O)(=O)N4CCN(c5ccc(F)cc5O)CC4)ccc2-3)CC1`, the growth is -97.6% (active).

As for `COc1cccc(NC(=O)c2cccc(C3CCc4c(cc(OC)c(OC)c4OC)O3)c2)c1` (stereo not given), the growth was 85.6%.

Turning to `C=CCN=C(N)SCCCCCCSC(N)=NCC=C`, the growth is 98.8%.

Consider `CCOC(=O)C1=C(c2ccccc2)N=c2s/c(=C/c3ccc(Br)cc3)c(=O)n2C1c1ccc(O)cc1` (stereo not given), for which the growth was 68.7%.

For `CN1C(=O)N(C)C2C1NC(=S)N2/N=C/C=C/c1ccccc1[N+](=O)[O-]` (stereo not given), the growth is -5.19% (active).

In the case of `CC(C)(C)c1cc(C=Nc2cccc(C(F)(F)F)c2)c(O)c(C(C)(C)C)c1`, the growth is 83.6%.

Take `COc1cc(C#Cc2ccc(=O)oc2C#Cc2ccccc2)cc(OC)c1OC`: the growth was 77.1%.

As to `COc1ccc(C2C3=C(COC3=O)N(CCO)c3cc4c(cc32)OCCO4)cc1OC` (stereo not given), the growth was -8.37% (active).

For the compound `N#C/C(=C\c1ccc(Cl)cc1Cl)C(=O)Nc1ncc(Cc2ccc(Cl)c(Cl)c2)s1`, the growth was 97.9%.

Regarding `O=C(CN1C(=O)/C(=C/c2ccco2)SC1=S)NCCc1c[nH]c2ccc(F)cc12`, the growth was 78%.

In the case of `Cc1ccc(C(=O)c2ccc(CC(=O)N/N=C/c3ccc(O)cc3O)n2C)cc1`, the growth is 31.1%.

For the compound `COc1ccc2c(c1)c(-c1ccc(-c3cn(C)c4ccc(OC)cc34)[nH]1)cn2C`, the growth is 17.9%.

With `CCNCc1ccc(O)c2ncccc12`, the growth was 31.1%.

On to `CCOC(=O)C1CCN(c2ccc(N3C[C@@H](CNCc4ccc(C(=N)N)cc4)OC3=O)cc2)CC1`, for which the growth was 83.8%.

In the case of `COC(=O)/C=C1/SC(=Nc2cccc(Cl)c2)N(CCc2c[nH]c3ccc(O)cc23)C1=O`, the growth was 38.7%.

Consider `CCN1C(=O)N(CC)C2C1NN=c1s/c(=C\c3cc4ccccc4[nH]3)c(=O)n12` (stereo not given), for which the growth is 32.1%.

For `N#Cc1c(N2CCOCC2)nc(=S)[nH]c1-c1ccccc1`, the growth is 15.1%.

For `C[C@@H](CO)[C@@H]1CC[C@]2(C(=O)N3CCN(C)CC3)CC[C@]3(C)[C@H](CC[C@@H]4[C@@]5(C)CC[C@H](O)C(C)(C)[C@@H]5CC[C@]43C)[C@@H]12`, the growth is 91.4%.
